RE007 growth inh: qHTS Assay for Inhibitors of the HIV-1 protein Vpr | S. pombe RE007 Vpr strain, BacTiter-Glo ATP luminescence, 24 h | Potency, µM (highest dose often 92.2 µM), for inactives: at the highest dose activity change, negative = less growth, actives largely listed as inhibitors | actives 0.21% (n = 360,000) | AID 651644, 2012; active means well fitted falling curve with a large enough effect; inconclusive means small, poorly fitted or top-dose-only effect; inactive means no such curve, though single readings can be large or run the other way; further: nearly all actives have a fitted effect of over 50% in size
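Fission yeast RE007 carrying one integrated HIV-1 vpr copy, seeded at OD 0.01 in PMG+AL medium with 23 nL pinned compound. Grown 24 h at 30 degrees; viability read by BacTiter-Glo luminescence after 5 min.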
Sm TGR block: qHTS Assay for the Inhibitors of Schistosoma Mansoni Peroxiredoxins. purified TGR, DTNB reduction, TNB absorbance 405 nm. actives 3% (n = 360,000). Potency, µM (titrated, usually from 114 µM), without a hit: at the top dose activity change, negative = inhibition, actives largely listed as inhibitors. Schistosoma mansoni thioredoxin glutathione reductase (TGR), Q962Y6; further: nearly all actives have a fitted effect of over 60% in size
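First, TGR (20 nM dispensed) and NADPH were mixed with compound. Second, a 15 min room-temperature incubation followed. Third, further NADPH and then DTNB were added to start the reaction. Finally, TNB absorbance was monitored kinetically.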
Marburg entry inh: qHTS for inhibitors of binding or entry into cells for Marburg Virus; Marburg virus pseudotyped entry inhibition, cell reporter; Potency, µM (highest dose often 37.8 µM), for the others: at the top dose activity change, negative = inhibition, most hits filed as inhibitors; actives 1.8% (n = 300,000); calls by dose curve; tested in HEK293 cells
HCV inh: qHTS Assay for Inhibitors of Hepatitis C Virus (HCV) | Potency, µM (highest dose often 41.8 µM), without a hit: top-dose activity change, negative = inhibition, hits mostly inhibitors | actives 3.4% (n = 340,000) | Huh7.5.1 HCVcc-Cre infection, luciferase reporter, 44 h | AID 651820, 2012
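Infectious HCV cell culture screen: compound-treated cells (1,000/well, pre-plated 4 h) are infected with HCVcc-Cre at roughly 0.5 moi and grown 44 h. Infection is quantified by luciferase signal after 15 min substrate incubation at room temperature.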
LASV entry inh: qHTS for Inhibitors of binding or entry into cells for Lassa Virus; Lassa virus pseudotype entry inhibition, cell reporter; Potency, µM (series often up to 37.9 µM), for the others: at the top dose activity change, negative = inhibition, most hits filed as inhibitors; actives 1.2% (n = 300,000); AID 540256, 2011; calls by dose curve; tested in HEK293 cells; further: nearly all actives have a fitted effect of over 50% in size
FMDV antiviral: High Throughput Screening for Foot and Mouth Disease Virus Antivirals | FMDV antiviral cell-based qHTS | actives 1.2% (n = 410,000) | Potency, µM (top dose mostly 57.9 µM), inactives show at the top dose activity change, negative = inhibition, actives largely listed as inhibitors; calls by dose curve; tested in HEK293T cells; further: read-out not given here; nearly all actives have a fitted effect of over 45% in size
Numbers without * were called inactive; ? = inconclusive; . = not tested or not shown; [ ] = another dose, or the depositor's remark. Rows were chosen to be rich in hits. Some 7.2% of all compounds tested hit in one or more screens of this group. Unless noted, the call rests on the fitted dose curve; in most records, active means well fitted curve in the direction sought with a large enough effect; inconclusive means small, poorly fitted or top-dose-only effect, or another doubt; inactive means no such curve, though single readings can be large; an effect the other way counts as inactive or inconclusive. On the % scale 0 is the no-effect control and ±100 the full control effect; potency means the concentration at half of the fitted maximal effect.

SMILES	RE007 growth inh	Sm TGR block	Marburg entry inh	HCV inh	LASV entry inh	FMDV antiviral
C/C(=N\Nc1nncc2ccccc12)c1ccc(O)cc1	22.1%	-9.5%	?	7.08µM*	?	-16.7%
COc1ccccc1CNS(=O)(=O)c1cccs1	1.8%	-14.2%	.	7.4%	.	7.4%
CCc1ccc(NC(=O)C2CCN(S(=O)(=O)c3ccc4c(c3)CC(C)N4C(C)=O)CC2)cc1 (configuration not stated)	2.6%	6.0%	.	2.82µM*	.	15.8µM*
OCC(O)C(O)C(O)C(O)C(O)CO (configuration not stated)	.	.	.	.	.	-1.8%
Cc1nn(C)c2c1c(C(F)(F)F)cc(=O)n2C(C)C(=O)NCCC(C)C (configuration not stated)	.	-2.9%	.	.	-2.0%[46.1 µM]	-22.9%
Cc1[nH]c2ccccc2c1/C=C/c1nc2ccccc2c(=O)[nH]1	0.7%	9.5%	?	-23.7%	?	22.7%
NS(=O)(=O)c1ccc(N=Nc2c(O)[nH]c3ccc(Cl)cc23)cc1	.	.	.	.	2.81µM*	.
CCOc1ccc(S(=O)(=O)N(C)C)cc1-c1nc2c(C(C)(C)C)nn(C)c2c(=O)[nH]1	7.0%	-5.2%	2.0%	8.3%	-20.4%	.
Cc1nc2ccc(NC(=O)c3cccc(S(=O)(=O)N4CC(C)OC(C)C4)c3)cc2s1 (configuration not stated)	-3.0%	-22.7%	-28.4%[46.1 µM]	2.82µM*	?	20µM*
Nc1nc(N2CCN(C(=O)c3ccco3)CC2)nc2ccc(Br)cc12	-7.3%	44.7µM*	?	11.2µM*	?	-14.6%
CC1(C)Cc2c(c(N3CCOCC3)nc3sc(C(=O)Nc4ccc(Cl)cc4)c(N)c23)CO1	9.0%	-10.2%	?	3.6%	16.9%[46.1 µM]	-17.5%
COc1cc(F)ccc1-c1csc(C(O)c2ccc(F)cc2)n1 (configuration not stated)	-18.3%	.	.	.	.	-13.1%
Cc1ccc(N2C(=O)c3ccccc3C2C(=O)c2ccc(O)cc2O)cc1 (configuration not stated)	1.4%	?	?	-3.5%	?	-17.0%
c1ccc2c(c1)ncc1cccn12	13.1%	10.4%[11.4 µM]	1.3%	-8.5%	12.7%	.
O=C(NCc1ccco1)C(Cc1ccccc1)N1C(=O)C2C3C=CC(C3)C2C1=O (configuration not stated)	-10.5%	22.4µM*	?	4.6%	10.1%	-4.3%
COc1cc(CN2CCC(C(=O)N3CCN(c4ccccc4F)CC3)CC2)cc(OC)c1O	5.0%	?	-20.1%	-3.5%	2.9%	41.2%
Cc1ccc(C(=O)O/N=C/c2ccc(N(C)C)cc2)cc1	11.1%	10.7%	4.3%	0.9%	15.9%	49.1%
COc1ccc(S(=O)(=O)Cc2ccc(C(=O)NCc3ccccc3)o2)cc1	-8.9%	-25.8%	.	9.9%	.	?
CN1C(=O)NC(=O)/C(=C/c2ccc([N+](=O)[O-])o2)C1=O	-27.7%	5.01µM*	?	11.8%	?	?
COc1cccc(OCc2cc(C(=O)NCCN3CCCCC3CO)no2)c1 (configuration not stated)	0.3%	-16.9%	30.7%	-24.6%	3.1%	-14.6%
CCc1nn(CCCC(=O)NCc2ccc(OC(C)C)cc2)c(=O)c2cc3occc3n12	3.9%	-2.1%	?	8.91µM*	18.0%[46.1 µM]	-31.5%
COc1ccc(C(=O)CCN2CCN(c3ccc(OC)cc3)CC2)cc1	?	0.0%	-2.7%	23.7%	-19.7%	-5.8%
CCCCC(=O)NC(c1ccccc1Cl)c1ccc2cccnc2c1O (configuration not stated)	7.9%	0.0%	.	2.24µM*	.	-6.6%
Cc1nc(C)c(C(=O)Nc2ncc([N+](=O)[O-])s2)o1	?	-12.0%	?	-9.3%	5.62µM*	-92.1%
Cc1cccn2c(=O)c3cc(C(=O)NCC4CCCO4)c(=N)n(C4CCCCC4)c3nc12 (configuration not stated)	-21.9%	0.1%	?	?	?	-19.7%
NC(=O)C1CCN(c2ncnc3c2cnn3-c2cccc(Cl)c2)CC1	.	7.5%	.	.	28.2%[46.1 µM]	33.3%

Screens (PubChem BioAssay)
